Shown are actives, neighbours in structure and some others; about 21% of the full set was active somewhere.
NS1 function inh – blocks influenza NS1 protein function; 270,000 tested, 0.4% active; Potency, µM (doses to about 46.1 µM), without a hit: at the top dose activity, positive = more growth; calls by dose curve; also: potency is read from the fitted curve at half-maximal effect; actives are rising curves; nearly all actives have a fitted effect of over 50% in size
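In this qHTS, NS1 from influenza A is expressed in budding yeast, where it slows growth. Cells are switched from glucose to 2% galactose medium (pH 6.0, -URA), treated with compound, and growth recovery is read at OD600.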
Shiga toxin inh – blocks Shiga toxin action in Vero cells; Vero cells, Shiga toxin protein synthesis inhibition reporter; inhibition, % at 38.7 µM; 290,000 tested, 9.2% active; in the data active = inhibition mostly above about 28%, no sharp cut-off; inactive = mostly below about 43%; also: 0% is about no effect
Pf growth 96h – P. falciparum growth inhibition at 96 hours; 320,000 tested, 6.9% active; P. falciparum luciferase reporter growth, 96 h; Potency, µM (series often up to 28.7 µM), for inactives: at the top dose activity change, negative = inhibition, actives largely listed as inhibitors; AID 504834; also: potency is read from the fitted curve at half-maximal effect; % is scaled to controls: 0 for no effect and ±100 for the full control effect
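Cell-based qHTS: luciferase-tagged P. falciparum in erythrocytes (2% hematocrit, 0.05% parasitemia final) incubated with compounds for 96 hours, 37 C, 5% CO2; luciferase detection reagent then added and luminescence measured.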
Pf growth 48h – inhibits P. falciparum growth in the first generation, 48 h; P. falciparum luciferase growth in erythrocytes, 48 h; 310,000 tested, 5.9% active; Potency, µM (series often up to 28.7 µM), inactives show at the highest dose activity change, negative = inhibition, hits mostly inhibitors; also: potency is read from the fitted curve at half-maximal effect; % is scaled to controls: 0 for no effect and ±100 for the full control effect
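In quantitative HTS format, infected erythrocytes bearing luciferase-reporter parasites were treated for a single generation at 37 C. Luminescence after adding detection reagent served as the growth measure.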
Cycloheximide cs – affects cycloheximide protein synthesis inhibition readout, counter-screen. cell reporter, cycloheximide protein synthesis inhibition counterscreen. max response, %. 300,000 tested, 12% active. AID 2314; in the data active = max response mostly above about 13%, no sharp cut-off; inactive = mostly below about 14%; also: read at 38.3 µM for the half of the compounds with a filed dose; 0% is about no effect
An asterisk follows results filed as active; [ ] = dose if it differs, or a comment. Unless noted, calls follow the shape of the dose curve; as a rule, active = well fitted inhibition curve with a large enough effect; inconclusive = small, poorly fitted or top-dose-only effect, or another doubt; inactive = no such curve, though single readings can be large or run the other way.

COc1ccc(CN(C(=O)CSc2nnc(-c3c[nH]c4ccccc34)o2)c2ccc(F)cc2)cc1OC was read as NS1 function inh 28.1%, Shiga toxin inh 51.5*, Pf growth 96h inconclusive, Pf growth 48h 4.15µM* and Cycloheximide cs 40.6*.
Cc1ccc(NC(=O)C2(S(=O)(=O)c3ccc(C)cc3)CC2)cc1 was read as NS1 function inh -8.2%, Shiga toxin inh -2.6, Pf growth 48h 8.0% and Cycloheximide cs 10.6.
`Cc1ccc(C)c(Nc2nc(N)c3ccccc3n2)c1` gave Shiga toxin inh 72.5*, Pf growth 96h 87.8%, Pf growth 48h 45.8%[5.75 µM] and Cycloheximide cs 25.6*.
Cc1ccc(NC(=O)CCC(=O)c2cccs2)cc1 was read as NS1 function inh -8.9%, Shiga toxin inh 52.4, Pf growth 96h 272.3% and Cycloheximide cs 16.3*.
Screening CC1(C)NC(=O)N(CC(O)CN(c2cccc([N+](=O)[O-])c2)S(=O)(=O)c2ccccc2)C1=O (configuration not stated) returned NS1 function inh 0.5%, Shiga toxin inh -5.3, Pf growth 96h -29.6%, Pf growth 48h 23.9% and Cycloheximide cs -8.9.
For CSCC[C@H](NC(=O)[C@@H]1Cc2ccccc2CN1)C(=O)NC(C)c1ccccc1 (some centres not stated) the results were NS1 function inh -3.3%, Shiga toxin inh 8.3, Pf growth 96h 19.2%, Pf growth 48h 15.1% and Cycloheximide cs 8.3.
CN(C)C1C(=O)C(C(N)=O)C(=O)C2(O)C(=O)C3C(=O)c4c(O)ccc(Cl)c4C(O)C3CC12 (configuration not stated) was read as Shiga toxin inh -19.4 and Cycloheximide cs -3.2.
`Cc1ccc(NC(=O)c2cc(S(=O)(=O)N3CCOCC3)ccc2F)c(C)c1` gave NS1 function inh -9.4%, Shiga toxin inh 31.9, Pf growth 96h inconclusive, Pf growth 48h -17.8% and Cycloheximide cs 23.5*.
Screening COc1ccc(C(=O)NCCC2=CCCCC2)cc1 returned NS1 function inh -14.7%, Shiga toxin inh 50.6, Pf growth 96h -0.1%, Pf growth 48h 191.4% and Cycloheximide cs 30.9*.
Screening Cc1ccc(NC(=O)CN(C)CC(=O)Nc2cccc(F)c2)cc1S(=O)(=O)N1CCCCCC1 returned NS1 function inh -0.4%, Shiga toxin inh 14.4, Pf growth 96h inconclusive, Pf growth 48h 0.0% and Cycloheximide cs 6.3.
Screening CSc1nc(NC2CCCC2)c([N+](=O)[O-])c(NC2CCCC2)n1 returned Shiga toxin inh 12.9 and Cycloheximide cs 7.2.
Screening Nc1nnc(SCC(=O)Nc2ccc(N3CCOCC3)c(Cl)c2)s1 returned NS1 function inh 11.2%, Shiga toxin inh 33.6, Pf growth 96h -29.3%, Pf growth 48h -0.9% and Cycloheximide cs 21.5*.
Screening COc1ccc(S(=O)(=O)N2CCN(C(=O)COc3ccccc3)CC2)cc1 returned NS1 function inh -1.8%, Shiga toxin inh -6.1, Pf growth 96h 7.38µM*, Pf growth 48h -12.3% and Cycloheximide cs 0.6.
CO[C@@H]1[C@@H](OC2OC(C)C(OC3CC(C)(O)C(OC(=O)CC(C)C)C(C)O3)C(N(C)C)C2O)[C@@H](CC=O)C[C@@H](C)C(=O)/C=C\C2O[C@H]2C[C@@H](C)OC(=O)C[C@H]1OC(C)=O (some centres not stated) was read as Pf growth 96h 0.757µM* and Pf growth 48h 6.75µM*.
For Cn1c(CNC(=O)C2CCC(=O)N(CCc3cccc(F)c3)C2)nc2ccccc21 (configuration not stated) the results were NS1 function inh 11.4%, Shiga toxin inh -5.0, Pf growth 96h 8.0%, Pf growth 48h 6.3% and Cycloheximide cs 16.5.
Screening O=[N+]([O-])c1ccc(N/N=C/c2cccc(O)c2O)c(S(=O)(=O)N2CCOCC2)c1 returned NS1 function inh 13.0%, Shiga toxin inh 3.5, Pf growth 96h inconclusive, Pf growth 48h inconclusive and Cycloheximide cs -4.2.
CCCCC(=O)Nc1cc(C)c(NC(=O)c2ccco2)cn1 was read as NS1 function inh 8.5%, Shiga toxin inh -4.8, Pf growth 96h inconclusive, Pf growth 48h 6.8% and Cycloheximide cs 15.9.
Screening O=C(NCc1ccc(Cl)cc1)c1noc2c1CCCCC2 returned NS1 function inh -35.9%, Shiga toxin inh 46.8*, Pf growth 96h 9.28µM*, Pf growth 48h 43.3% and Cycloheximide cs 32.1*.
`COc1ccc(/C=C/C(=O)c2ccccc2O)cc1` gave NS1 function inh -67.0%, Shiga toxin inh 105.9*, Pf growth 96h -28.1%, Pf growth 48h 210.1% and Cycloheximide cs 65.5*.
`COc1ccc(CCC(=O)N2CCN(S(=O)(=O)c3ccc(OC(F)(F)F)cc3)CC2)cc1` gave Pf growth 96h 11.7µM* and Pf growth 48h 9.28µM*.
`CCN(CC)c1ccc(N=Cc2c(O)[nH]c(=O)[nH]c2=O)cc1` gave NS1 function inh -4.7%, Shiga toxin inh 2.7, Pf growth 96h -75.0%, Pf growth 48h inconclusive and Cycloheximide cs 4.7.
For CN(C)c1ccc(N2C(=NC(=O)CCc3ccccc3)SC3CS(=O)(=O)CC32)cc1 (configuration not stated) the results were NS1 function inh 5.3%, Shiga toxin inh 24.3, Pf growth 96h 11.7µM*, Pf growth 48h inconclusive and Cycloheximide cs 18.7*.
`CSc1ccc(CSCC(=O)N2CCN(S(=O)(=O)c3ccc(C)cc3C)CC2)cc1` gave Pf growth 96h -59.1% and Pf growth 48h 11.7µM*.
Screening CCOC(=O)C1CCCN(Cc2ccc(O)c(OC)c2)C1 (configuration not stated) returned NS1 function inh -6.0%, Shiga toxin inh -7.7, Pf growth 96h -2.8%, Pf growth 48h 9.2% and Cycloheximide cs -2.4.
CCOC(=O)N/N=C\c1cccc(OC)c1 was read as NS1 function inh 2.9%, Shiga toxin inh 71.6*, Pf growth 96h 52.8%, Pf growth 48h inconclusive and Cycloheximide cs 41.7*.
For Cc1oc(-c2ccc(Cl)cc2)nc1CSCC(=O)NC1CCN(Cc2ccccc2)CC1 the results were NS1 function inh -5.5%, Shiga toxin inh -3.6, Pf growth 96h 14.7µM*, Pf growth 48h 24.1% and Cycloheximide cs -0.7.
Screening O=C(Cc1ccccc1)c1ccc2c(c1)OCCO2 returned NS1 function inh -2.9%, Shiga toxin inh 87.4*, Pf growth 96h -0.2%, Pf growth 48h 54.6% and Cycloheximide cs 43.4*.
For CC1=C(C(=O)OC2CCCC2)C(c2coc3ccccc3c2=O)C2=C(CC(C)(C)CC2=O)N1 (configuration not stated) the results were NS1 function inh 8.6%, Shiga toxin inh -9.5, Pf growth 96h inconclusive, Pf growth 48h 4.15µM* and Cycloheximide cs -1.7.
`COc1ccc(C(=O)Nc2cc(Cl)ccc2OC(=O)c2ccc(OC)cc2)cc1` gave NS1 function inh -4.7%, Shiga toxin inh 89.1*, Pf growth 96h -84.8%, Pf growth 48h -64.5% and Cycloheximide cs 65.5*.
Screening Cc1ccc(C(=O)Nc2nc(C(C)(C)C)cs2)s1 returned NS1 function inh -83.0%, Shiga toxin inh 157.8*, Pf growth 48h 20.1% and Cycloheximide cs 56.5*.
Screening COc1cccc(OC)c1C(=O)Nc1nc2ccc([N+](=O)[O-])cc2s1 returned NS1 function inh 7.3%, Shiga toxin inh -6.9, Pf growth 96h -25.8%, Pf growth 48h inconclusive and Cycloheximide cs 1.3.
`c1ccc2c(N3CCCCCC3)nc(-c3ccncc3)nc2c1` gave NS1 function inh -14.1%, Shiga toxin inh -27.2, Pf growth 96h 202.7%, Pf growth 48h inconclusive and Cycloheximide cs -1.7.

From PubChem
